Hits are enriched below; roughly 4.1% of the tested compounds scored in any of these assays.
hgDAF-12 ag: hgDAF-12 agonism, primary luciferase screen. activation, % at 6.8 µM. AID 687014. HEK293 GAL4-hgDAF12 UAS-luciferase reporter, agonist luminescence; normalized to butyrate control. hit rate 1.8% among 370,000;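 active means activation above a cutoff set at the mean of all screened compounds plus 3 SD, cut at about 10% in these data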;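 further: 0% = DMSO wells and 100% = sodium butyrate wells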
DAX1 inh-1: inhibits human nuclear receptor DAX1; AID 504766; hit rate 0.99% among 340,000; P51843; HEK293 Gal4-DAX1 luciferase reporter, luminescence; inhibition, % at 6.75 µM;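 active means inhibition above the mean over all tested compounds plus 3 SD, cut at about 4.2% in these data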;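 further: 0% = DAX1-transfected cells with DMSO and 100% = empty-vector control cells with DMSO; inhibition shows as a rise in luminescence from relieved DAX1 repression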
Target sequence (P51843 207-470 limits assumed): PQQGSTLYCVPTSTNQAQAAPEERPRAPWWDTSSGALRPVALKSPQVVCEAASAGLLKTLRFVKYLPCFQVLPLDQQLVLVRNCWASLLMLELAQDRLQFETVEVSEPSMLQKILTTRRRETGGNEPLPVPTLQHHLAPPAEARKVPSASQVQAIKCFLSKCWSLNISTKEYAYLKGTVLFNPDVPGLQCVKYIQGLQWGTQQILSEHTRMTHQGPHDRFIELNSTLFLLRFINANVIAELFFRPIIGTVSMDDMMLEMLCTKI
ssDAF-12 act: activators of S. stercoralis DAF-12 nuclear receptor | activation, % at 6.8 µM | HEK293 ssDAF-12/GRIP1 lit1-tk-luc reporter, luminescence; % of 3 µM dafachronic acid response | hit rate 1% among 370,000;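 active means activation above the mean over all tested compounds plus 3 SD, cut at about 0.9% in these data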;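 further: 0% = DMSO-only wells and 100% = 3 µM delta7-dafachronic acid wells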
DAX1 inh-2: inhibitors of DAX1 repression of SF-1 activated StAR promoter | HEK293T StAR-luciferase reporter, SF-1/DAX-1 repression relief | inhibition, % at 6.8 µM | hit rate 1.1% among 370,000;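 active means inhibition above the mean over all tested compounds plus 3 SD, cut at about 3.6% in these data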;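 further: 0% = DAX-1 cells with DMSO and 100% = cells lacking DAX-1 with DMSO; higher inhibition means more luminescence from relief of DAX-1 repression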
hcDAF12 agonist: activators of H. contortus DAF-12 nuclear receptor | HEK293 hcDAF-12 lit1-tk-luc reporter, luminescence; 0% DMSO, 100% Δ7-dafachronic acid | activation, % at 6.8 µM | hit rate 1.4% among 370,000;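 active means activation above the mean of all tested compounds plus 3 SD, cut at about 5.5% in these data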;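 further: 100% = response to 3 µM Δ7-dafachronic acid high control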
An asterisk follows results filed as active.

Cc1nc2ccc(NC(=O)c3c(Cl)cccc3Cl)cc2c(=O)[nH]1 was read as hgDAF-12 ag 1, ssDAF-12 act -1, DAX1 inh-2 0 and hcDAF12 agonist 0.
`CCCC1CCC2(CCCN2CCOC(=O)Nc2ccc(F)cc2)CC1` (stereo unspecified) gave hgDAF-12 ag 3, ssDAF-12 act -2 and hcDAF12 agonist -1.
Screening COc1cc(-n2c(C)nc3cc(C(=O)N4CCCC4)ccc32)cc(OC)c1OC returned hgDAF-12 ag 0, ssDAF-12 act -1, DAX1 inh-2 1 and hcDAF12 agonist -3.
For O=C(O)c1cc(S(=O)(=O)Nc2ccc3cn[nH]c3c2)ccc1O the results were hgDAF-12 ag 4, DAX1 inh-1 1, ssDAF-12 act 1.0*, DAX1 inh-2 0 and hcDAF12 agonist 5.
For CSc1nsc(/C=C/Nc2ccc(C)cc2)c1C#N the results were hgDAF-12 ag 1, DAX1 inh-1 0, ssDAF-12 act 2.4*, DAX1 inh-2 -1 and hcDAF12 agonist 6.5*.
For CCOC(=O)C1CCN(C(=O)C(C)(C)NC(=O)Nc2ccc(C(F)(F)F)cc2Cl)CC1 the results were hgDAF-12 ag -1, ssDAF-12 act -2 and hcDAF12 agonist -1.
Cc1ccc2nc(-c3cccc(Br)c3)c(Cc3cccc(F)c3)n2c1 was read as hgDAF-12 ag 11*, ssDAF-12 act 0, DAX1 inh-2 4.3* and hcDAF12 agonist 2.
Screening COc1cc(NS(=O)(=O)c2cc3[nH]c(=O)c(=O)[nH]c3cc2C)cc(OC)c1OC returned hgDAF-12 ag -2, DAX1 inh-1 4.8*, ssDAF-12 act -1, DAX1 inh-2 1 and hcDAF12 agonist 5.
Screening CCOC(=O)/C(C#N)=C\c1cc(C)n(-c2ccccc2)c1C returned hgDAF-12 ag -4, DAX1 inh-1 5.3*, ssDAF-12 act -2, DAX1 inh-2 -1 and hcDAF12 agonist 0.
COc1ccc(CNC(=O)O[C@H]2CC[C@@]34CCCN3C(=O)CCC[C@H]4[C@H]2C)cc1OC was read as hgDAF-12 ag -1, ssDAF-12 act -2 and hcDAF12 agonist 0.
`Nc1nc(NCCCN2CCOCC2)nc(Nc2ccccc2F)c1[N+](=O)[O-]` gave hgDAF-12 ag -4, DAX1 inh-1 4.5*, ssDAF-12 act -1, DAX1 inh-2 0 and hcDAF12 agonist -2.
Screening C[C@H]1[C@@H](NC(=O)C#Cc2ccccc2)CC[C@@]23CCCN2C(=O)CCC[C@@H]13 returned hgDAF-12 ag -3, ssDAF-12 act -2 and hcDAF12 agonist -1.
Screening O=C(Nc1nc2ncccn2c1-c1ccc(F)cc1)c1ccc(F)cc1 returned hgDAF-12 ag 1, ssDAF-12 act -1, DAX1 inh-2 -2 and hcDAF12 agonist -2.
CC1CCC2(CC1)CCN(CCCOC(=O)Nc1cccc(F)c1)C2=O (stereo unspecified) was read as hgDAF-12 ag 3, ssDAF-12 act -2, DAX1 inh-2 -2 and hcDAF12 agonist -2.
`COc1cc(Cl)ccc1OCc1cc(C(=O)N(C)CCc2cnn(C)c2)no1` gave hgDAF-12 ag 12*, DAX1 inh-1 1, ssDAF-12 act 0, DAX1 inh-2 3 and hcDAF12 agonist 6.1*.
Screening CCOC(=O)c1oc2ccc(CNCCO)c(Cl)c2c1C returned hgDAF-12 ag 8, DAX1 inh-1 2, ssDAF-12 act 0, DAX1 inh-2 3 and hcDAF12 agonist 6.1*.
`O=C(/C=C/c1ccccc1Cl)Nc1cccc(S(=O)(=O)NC2=NCCCCC2)c1` gave hgDAF-12 ag 2, DAX1 inh-1 -1, ssDAF-12 act -1, DAX1 inh-2 0 and hcDAF12 agonist -3.
Screening COc1ccc(-c2nc3c4ccccc4ccn3c2Cc2ccc(C)cc2)cc1OC returned hgDAF-12 ag 3, ssDAF-12 act 0, DAX1 inh-2 -2 and hcDAF12 agonist 6.3*.
Screening COc1ccc(-c2nc3ccccc3o2)cc1OC returned hgDAF-12 ag 8, DAX1 inh-1 0, ssDAF-12 act -1, DAX1 inh-2 1 and hcDAF12 agonist 4.
`CC1=C(C(=O)Nc2ccc(C)cc2C)C(c2ccc(Cl)cc2)n2nc(C(=O)OC(C)C)nc2N1` (stereo unspecified) gave hgDAF-12 ag 0, DAX1 inh-1 4.4*, ssDAF-12 act -1, DAX1 inh-2 0 and hcDAF12 agonist -2.
Fc1ccc(CSc2nc3ccccc3[nH]2)cc1 was read as hgDAF-12 ag 12*, DAX1 inh-1 3, ssDAF-12 act 0, DAX1 inh-2 3 and hcDAF12 agonist 3.
For CCOC(=O)[C@@]12CCC3=C1N(CCC3)C(=O)[C@H](CC(=O)NCCCCc1ccccc1)C2 the results were hgDAF-12 ag 2, ssDAF-12 act -1, DAX1 inh-2 -1 and hcDAF12 agonist -2.
For CC1=NN(C(=O)c2ccccc2F)C(O)(c2ccc(Cl)cc2)C1 (stereo unspecified) the results were hgDAF-12 ag 6, DAX1 inh-1 6.2*, ssDAF-12 act -1, DAX1 inh-2 1 and hcDAF12 agonist 2.
`Cn1cc(CN2CCc3c([nH]c4ccccc34)C2C(C)(C)C)cn1` (stereo unspecified) gave hgDAF-12 ag -2, DAX1 inh-1 0, ssDAF-12 act -1, DAX1 inh-2 -1 and hcDAF12 agonist 5.9*.
Screening C(=N\N=C\c1cccnc1)/c1cccnc1 returned DAX1 inh-1 0.
CCCCCn1cc(CCC(=O)Nc2ccc(Oc3cccnc3)cc2)c2ccccc21 was read as hgDAF-12 ag 1, ssDAF-12 act -1, DAX1 inh-2 0 and hcDAF12 agonist -1.
Screening c1ccc(Cc2cc(-c3ccccc3)on2)cc1 returned hgDAF-12 ag 10, DAX1 inh-1 5.5*, ssDAF-12 act -1, DAX1 inh-2 0 and hcDAF12 agonist 1.
Screening CCOC(=O)C1=CCC(c2ccccc2)N(S(C)(=O)=O)C1 (stereo unspecified) returned hgDAF-12 ag 4, ssDAF-12 act -1, DAX1 inh-2 0 and hcDAF12 agonist -2.
`CC1CCC2(CCC(=O)N2C[C@@H](O)c2ccccc2)CC1` (stereo partly specified) gave hgDAF-12 ag -1, ssDAF-12 act -1 and hcDAF12 agonist 0.
Screening COC(=O)N1C[C@H](OCc2ccc3c(c2)OCO3)[C@H]2C[C@@H]1c1ccccc1O2 returned hgDAF-12 ag -4, ssDAF-12 act -1, DAX1 inh-2 0 and hcDAF12 agonist 1.
`COc1cccc(NC(=O)CSc2ccccn2)c1` gave hgDAF-12 ag 13*, DAX1 inh-1 3, ssDAF-12 act 0, DAX1 inh-2 1 and hcDAF12 agonist 4.
`CCOC(=O)c1c(C)[nH]c(C(=O)NCc2ccccn2)c1C` gave hgDAF-12 ag 5, DAX1 inh-1 1, ssDAF-12 act 0, DAX1 inh-2 4.1* and hcDAF12 agonist 0.
COc1cc(/C=N/n2cnnc2)ccc1OCC(=O)N1CCOCC1 was read as hgDAF-12 ag -3, DAX1 inh-1 4.9*, ssDAF-12 act -1, DAX1 inh-2 0 and hcDAF12 agonist 0.
